Assay [1] has as its target T1, Ephrin type-A receptor 3 (Homo sapiens) (UniProt P29320).
T1 sequence (whole entry): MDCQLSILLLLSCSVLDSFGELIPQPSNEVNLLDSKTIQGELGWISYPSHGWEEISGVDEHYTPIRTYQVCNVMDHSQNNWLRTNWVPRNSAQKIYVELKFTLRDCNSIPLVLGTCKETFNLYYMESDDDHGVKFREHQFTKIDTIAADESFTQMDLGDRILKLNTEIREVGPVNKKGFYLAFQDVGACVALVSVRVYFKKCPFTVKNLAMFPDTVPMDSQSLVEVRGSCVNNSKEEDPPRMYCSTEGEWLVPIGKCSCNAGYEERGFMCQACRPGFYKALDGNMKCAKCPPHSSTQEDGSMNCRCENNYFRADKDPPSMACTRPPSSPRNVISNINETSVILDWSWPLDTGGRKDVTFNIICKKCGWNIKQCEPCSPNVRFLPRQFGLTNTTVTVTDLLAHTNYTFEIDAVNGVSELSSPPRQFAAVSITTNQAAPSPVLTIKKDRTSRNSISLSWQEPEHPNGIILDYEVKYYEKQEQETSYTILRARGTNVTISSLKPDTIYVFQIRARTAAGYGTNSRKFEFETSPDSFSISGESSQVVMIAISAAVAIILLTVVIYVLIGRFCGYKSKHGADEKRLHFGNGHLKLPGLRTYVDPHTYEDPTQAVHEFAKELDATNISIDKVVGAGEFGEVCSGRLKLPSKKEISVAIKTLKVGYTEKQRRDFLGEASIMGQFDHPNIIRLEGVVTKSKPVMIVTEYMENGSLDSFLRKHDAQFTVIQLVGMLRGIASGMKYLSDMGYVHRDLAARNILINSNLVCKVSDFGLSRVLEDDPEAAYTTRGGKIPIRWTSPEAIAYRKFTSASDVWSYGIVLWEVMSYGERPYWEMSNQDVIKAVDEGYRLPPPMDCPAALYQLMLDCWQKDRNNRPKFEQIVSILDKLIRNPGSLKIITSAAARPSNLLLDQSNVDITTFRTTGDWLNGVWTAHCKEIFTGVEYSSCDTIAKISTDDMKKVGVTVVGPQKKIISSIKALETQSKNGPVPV
Conditions: at 10 µM; call rule not given here.

Assay [2] addresses Ephrin type-A receptor 4 (Homo sapiens) (UniProt P54764). Conditions: at 10 µM.
For assay [3], the target named is Ephrin type-A receptor 5 (Homo sapiens) (UniProt P54756). Conditions: at 10 µM.
In assay [4] the target is Ephrin type-A receptor 7 (Homo sapiens) (UniProt Q15375). Conditions: at 1 µM.
Assay [5] shares this target. The following applies: at 10 µM.
For assay [6], the target named is T2, Ephrin type-A receptor 8 (Homo sapiens) (UniProt P29322).
T2 sequence (whole entry): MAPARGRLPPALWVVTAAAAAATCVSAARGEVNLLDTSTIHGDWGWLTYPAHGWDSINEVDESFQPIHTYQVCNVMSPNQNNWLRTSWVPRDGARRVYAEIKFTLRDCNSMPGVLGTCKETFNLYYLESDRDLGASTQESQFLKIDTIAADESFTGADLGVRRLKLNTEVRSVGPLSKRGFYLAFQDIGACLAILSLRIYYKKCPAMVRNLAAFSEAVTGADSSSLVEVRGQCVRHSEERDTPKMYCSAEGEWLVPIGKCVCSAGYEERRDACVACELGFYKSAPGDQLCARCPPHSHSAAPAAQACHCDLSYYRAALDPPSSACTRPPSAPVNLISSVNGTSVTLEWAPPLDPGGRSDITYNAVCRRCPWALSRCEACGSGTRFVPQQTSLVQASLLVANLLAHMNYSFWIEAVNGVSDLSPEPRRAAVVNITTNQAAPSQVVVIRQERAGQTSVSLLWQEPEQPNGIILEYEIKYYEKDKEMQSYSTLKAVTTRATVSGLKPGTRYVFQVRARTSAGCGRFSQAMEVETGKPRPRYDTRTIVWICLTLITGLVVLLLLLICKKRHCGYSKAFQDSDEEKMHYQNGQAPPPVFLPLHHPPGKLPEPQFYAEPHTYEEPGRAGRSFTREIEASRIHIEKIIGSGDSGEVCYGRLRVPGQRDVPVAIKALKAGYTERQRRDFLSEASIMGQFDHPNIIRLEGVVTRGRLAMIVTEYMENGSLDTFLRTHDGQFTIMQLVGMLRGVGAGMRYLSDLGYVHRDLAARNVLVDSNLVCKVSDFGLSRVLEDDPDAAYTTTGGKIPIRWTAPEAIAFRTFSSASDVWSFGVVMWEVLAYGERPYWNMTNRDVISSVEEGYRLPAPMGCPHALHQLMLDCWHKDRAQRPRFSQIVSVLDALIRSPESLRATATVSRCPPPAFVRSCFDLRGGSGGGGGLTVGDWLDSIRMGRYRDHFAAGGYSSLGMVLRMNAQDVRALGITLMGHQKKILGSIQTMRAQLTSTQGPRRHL
Conditions: at 10 µM.

The target of assay [7] is T3, Ephrin type-B receptor 1 (Homo sapiens) (UniProt P54762).
T3 sequence (whole entry): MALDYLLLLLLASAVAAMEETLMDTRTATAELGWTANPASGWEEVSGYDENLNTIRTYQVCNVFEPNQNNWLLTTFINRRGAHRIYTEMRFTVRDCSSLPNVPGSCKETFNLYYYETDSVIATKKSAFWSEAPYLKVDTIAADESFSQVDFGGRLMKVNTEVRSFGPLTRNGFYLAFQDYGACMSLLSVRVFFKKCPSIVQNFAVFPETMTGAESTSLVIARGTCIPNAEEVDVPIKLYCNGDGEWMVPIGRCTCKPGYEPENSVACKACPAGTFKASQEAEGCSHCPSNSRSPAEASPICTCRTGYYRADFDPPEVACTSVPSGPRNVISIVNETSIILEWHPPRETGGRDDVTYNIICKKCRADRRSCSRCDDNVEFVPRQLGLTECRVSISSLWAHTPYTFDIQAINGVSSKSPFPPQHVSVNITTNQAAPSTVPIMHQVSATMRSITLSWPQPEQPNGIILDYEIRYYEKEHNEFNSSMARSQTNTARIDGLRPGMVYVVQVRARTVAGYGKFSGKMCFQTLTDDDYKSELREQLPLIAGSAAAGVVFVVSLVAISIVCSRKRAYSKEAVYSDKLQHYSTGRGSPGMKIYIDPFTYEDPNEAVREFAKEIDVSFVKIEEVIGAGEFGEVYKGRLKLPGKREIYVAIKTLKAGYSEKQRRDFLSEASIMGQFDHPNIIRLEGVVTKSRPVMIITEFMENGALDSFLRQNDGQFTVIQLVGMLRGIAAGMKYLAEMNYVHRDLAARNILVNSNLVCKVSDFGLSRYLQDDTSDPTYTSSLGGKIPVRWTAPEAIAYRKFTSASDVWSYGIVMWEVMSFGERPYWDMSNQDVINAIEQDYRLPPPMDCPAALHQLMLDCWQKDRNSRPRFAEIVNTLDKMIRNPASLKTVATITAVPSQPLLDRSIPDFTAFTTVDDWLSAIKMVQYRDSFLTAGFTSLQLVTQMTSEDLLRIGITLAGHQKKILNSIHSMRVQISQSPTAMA
The following applies: at 10 µM.

Assay [8] has as its target T4, Ephrin type-B receptor 2 (Homo sapiens) (UniProt P29323).
T4 sequence (whole entry): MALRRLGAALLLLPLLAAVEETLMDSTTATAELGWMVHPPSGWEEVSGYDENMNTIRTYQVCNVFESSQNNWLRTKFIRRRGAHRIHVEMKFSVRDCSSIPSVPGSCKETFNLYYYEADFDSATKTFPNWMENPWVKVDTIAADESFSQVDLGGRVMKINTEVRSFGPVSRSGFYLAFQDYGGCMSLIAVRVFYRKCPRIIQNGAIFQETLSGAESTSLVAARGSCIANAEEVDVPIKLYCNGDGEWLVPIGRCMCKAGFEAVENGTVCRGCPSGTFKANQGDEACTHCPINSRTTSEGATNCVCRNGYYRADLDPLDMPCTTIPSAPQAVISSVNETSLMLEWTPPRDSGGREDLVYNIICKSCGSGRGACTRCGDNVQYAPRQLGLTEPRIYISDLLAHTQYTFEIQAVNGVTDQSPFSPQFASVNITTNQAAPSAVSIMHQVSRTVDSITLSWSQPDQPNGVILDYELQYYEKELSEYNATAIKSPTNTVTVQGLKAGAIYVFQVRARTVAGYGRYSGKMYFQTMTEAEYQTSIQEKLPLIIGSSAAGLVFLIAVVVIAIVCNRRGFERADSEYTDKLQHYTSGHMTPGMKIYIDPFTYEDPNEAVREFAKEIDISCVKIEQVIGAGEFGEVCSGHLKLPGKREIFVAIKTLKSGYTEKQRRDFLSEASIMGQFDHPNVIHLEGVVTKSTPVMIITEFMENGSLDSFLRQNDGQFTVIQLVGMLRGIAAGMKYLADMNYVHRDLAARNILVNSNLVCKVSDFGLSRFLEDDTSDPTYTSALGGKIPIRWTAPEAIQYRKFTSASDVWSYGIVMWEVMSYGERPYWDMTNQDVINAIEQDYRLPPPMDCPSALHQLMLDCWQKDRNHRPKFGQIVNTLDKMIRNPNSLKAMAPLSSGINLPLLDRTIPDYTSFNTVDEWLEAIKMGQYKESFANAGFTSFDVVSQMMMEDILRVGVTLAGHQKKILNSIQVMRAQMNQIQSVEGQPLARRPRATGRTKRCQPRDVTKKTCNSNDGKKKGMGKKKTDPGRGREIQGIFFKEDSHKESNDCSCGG
The following applies: at 1 µM.

Assay [9] has as its target T4, Ephrin type-B receptor 2 (Homo sapiens). The following applies: at 10 µM.
Assay [10] deals with T5, Ephrin type-B receptor 3 (Homo sapiens) (UniProt P54753).
T5 sequence (whole entry): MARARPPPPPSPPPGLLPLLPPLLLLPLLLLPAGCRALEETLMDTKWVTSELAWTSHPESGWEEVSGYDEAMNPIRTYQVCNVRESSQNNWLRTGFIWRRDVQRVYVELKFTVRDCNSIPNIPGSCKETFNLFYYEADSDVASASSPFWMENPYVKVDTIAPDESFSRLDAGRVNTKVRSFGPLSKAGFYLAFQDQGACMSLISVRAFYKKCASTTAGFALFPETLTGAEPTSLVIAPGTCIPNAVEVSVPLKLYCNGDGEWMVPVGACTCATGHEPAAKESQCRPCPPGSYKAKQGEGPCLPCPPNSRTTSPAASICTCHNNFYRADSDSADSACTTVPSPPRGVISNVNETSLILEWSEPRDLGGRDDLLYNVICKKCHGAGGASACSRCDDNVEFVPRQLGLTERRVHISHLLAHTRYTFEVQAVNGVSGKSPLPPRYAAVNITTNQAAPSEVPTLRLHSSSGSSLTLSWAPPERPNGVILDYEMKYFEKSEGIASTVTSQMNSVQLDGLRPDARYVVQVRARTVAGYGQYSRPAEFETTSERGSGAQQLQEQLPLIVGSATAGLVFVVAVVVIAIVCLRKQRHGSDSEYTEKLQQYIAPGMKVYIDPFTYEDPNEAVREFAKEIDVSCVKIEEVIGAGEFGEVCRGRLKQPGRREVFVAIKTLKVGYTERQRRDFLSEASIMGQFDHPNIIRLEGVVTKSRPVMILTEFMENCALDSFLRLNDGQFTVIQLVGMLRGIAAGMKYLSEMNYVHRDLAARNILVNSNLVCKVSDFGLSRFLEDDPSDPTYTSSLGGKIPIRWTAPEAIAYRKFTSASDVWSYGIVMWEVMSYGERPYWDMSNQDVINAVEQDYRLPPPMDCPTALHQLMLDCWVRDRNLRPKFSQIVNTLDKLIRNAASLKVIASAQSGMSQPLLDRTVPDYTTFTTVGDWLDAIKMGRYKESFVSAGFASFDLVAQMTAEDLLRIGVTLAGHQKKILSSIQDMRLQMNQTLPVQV
The following applies: at 1 µM.

For assay [11], the target named is T6, Ephrin type-B receptor 4 (Homo sapiens) (UniProt P54760).
T6 sequence (whole entry): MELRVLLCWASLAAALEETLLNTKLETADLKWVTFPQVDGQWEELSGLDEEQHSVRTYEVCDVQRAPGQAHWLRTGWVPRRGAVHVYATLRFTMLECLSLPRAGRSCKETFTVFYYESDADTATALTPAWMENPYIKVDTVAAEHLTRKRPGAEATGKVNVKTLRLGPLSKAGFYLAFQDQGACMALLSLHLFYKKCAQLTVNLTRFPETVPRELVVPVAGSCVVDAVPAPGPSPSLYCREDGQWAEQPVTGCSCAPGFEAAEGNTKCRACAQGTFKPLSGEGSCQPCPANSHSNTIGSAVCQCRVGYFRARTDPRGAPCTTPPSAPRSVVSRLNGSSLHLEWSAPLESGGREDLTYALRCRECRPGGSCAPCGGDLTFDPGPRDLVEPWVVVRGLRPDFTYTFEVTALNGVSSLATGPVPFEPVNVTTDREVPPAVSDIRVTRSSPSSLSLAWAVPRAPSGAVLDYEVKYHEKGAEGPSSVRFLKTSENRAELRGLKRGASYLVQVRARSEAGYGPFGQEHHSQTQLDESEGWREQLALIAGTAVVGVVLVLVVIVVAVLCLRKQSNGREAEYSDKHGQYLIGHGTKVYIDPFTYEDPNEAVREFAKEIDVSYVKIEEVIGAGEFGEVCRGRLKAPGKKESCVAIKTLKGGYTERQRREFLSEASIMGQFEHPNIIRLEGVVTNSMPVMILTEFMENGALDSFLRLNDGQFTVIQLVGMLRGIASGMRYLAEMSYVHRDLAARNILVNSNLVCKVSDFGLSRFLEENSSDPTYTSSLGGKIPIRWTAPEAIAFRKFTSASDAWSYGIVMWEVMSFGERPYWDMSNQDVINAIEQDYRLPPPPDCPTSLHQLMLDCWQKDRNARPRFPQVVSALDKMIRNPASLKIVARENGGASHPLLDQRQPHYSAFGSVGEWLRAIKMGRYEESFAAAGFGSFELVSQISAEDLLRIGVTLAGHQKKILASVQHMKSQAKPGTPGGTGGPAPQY
Conditions: at 1 µM.

For assay [12], the target named is T6, Ephrin type-B receptor 4 (Homo sapiens). Conditions: at 10 µM.
The target in assay [13] is Receptor tyrosine-protein kinase erbB-4 (Homo sapiens) (UniProt Q15303). The following applies: at 1 µM.
For assay [14] the target is unchanged. The following applies: at 10 µM.
Assay [15] deals with Focal adhesion kinase 1 (Homo sapiens) (UniProt Q05397). The following applies: at 1 µM.
Sequence of Focal adhesion kinase 1 (Homo sapiens) (Q05397 2-1052 limits assumed): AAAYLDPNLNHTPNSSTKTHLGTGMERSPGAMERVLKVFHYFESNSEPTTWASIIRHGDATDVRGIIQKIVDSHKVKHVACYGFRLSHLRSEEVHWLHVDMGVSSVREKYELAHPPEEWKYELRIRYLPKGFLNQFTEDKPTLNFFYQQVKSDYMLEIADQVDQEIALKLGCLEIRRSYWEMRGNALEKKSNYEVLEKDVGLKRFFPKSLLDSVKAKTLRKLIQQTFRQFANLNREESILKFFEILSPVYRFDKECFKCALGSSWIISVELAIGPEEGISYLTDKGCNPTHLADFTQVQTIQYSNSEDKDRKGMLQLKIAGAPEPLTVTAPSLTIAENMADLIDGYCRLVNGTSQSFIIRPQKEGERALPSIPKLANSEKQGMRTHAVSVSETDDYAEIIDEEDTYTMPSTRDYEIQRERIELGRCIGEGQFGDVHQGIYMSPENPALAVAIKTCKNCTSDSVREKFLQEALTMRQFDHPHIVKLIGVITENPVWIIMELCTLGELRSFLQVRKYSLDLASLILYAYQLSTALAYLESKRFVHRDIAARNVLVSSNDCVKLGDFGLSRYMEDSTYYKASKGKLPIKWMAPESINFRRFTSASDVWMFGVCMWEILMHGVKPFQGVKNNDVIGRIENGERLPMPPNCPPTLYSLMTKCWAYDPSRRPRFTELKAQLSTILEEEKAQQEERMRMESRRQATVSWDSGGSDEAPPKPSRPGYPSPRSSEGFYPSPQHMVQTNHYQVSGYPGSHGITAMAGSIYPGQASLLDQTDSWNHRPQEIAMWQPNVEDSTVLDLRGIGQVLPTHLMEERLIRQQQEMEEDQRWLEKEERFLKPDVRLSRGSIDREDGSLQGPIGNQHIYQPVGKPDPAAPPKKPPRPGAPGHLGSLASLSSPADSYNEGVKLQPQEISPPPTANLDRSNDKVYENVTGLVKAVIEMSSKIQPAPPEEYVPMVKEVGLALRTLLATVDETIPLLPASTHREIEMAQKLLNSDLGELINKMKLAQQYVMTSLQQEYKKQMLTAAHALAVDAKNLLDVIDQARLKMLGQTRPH

Sequence of Ephrin type-A receptor 7 (Homo sapiens) (Q15375 28-998 limits assumed): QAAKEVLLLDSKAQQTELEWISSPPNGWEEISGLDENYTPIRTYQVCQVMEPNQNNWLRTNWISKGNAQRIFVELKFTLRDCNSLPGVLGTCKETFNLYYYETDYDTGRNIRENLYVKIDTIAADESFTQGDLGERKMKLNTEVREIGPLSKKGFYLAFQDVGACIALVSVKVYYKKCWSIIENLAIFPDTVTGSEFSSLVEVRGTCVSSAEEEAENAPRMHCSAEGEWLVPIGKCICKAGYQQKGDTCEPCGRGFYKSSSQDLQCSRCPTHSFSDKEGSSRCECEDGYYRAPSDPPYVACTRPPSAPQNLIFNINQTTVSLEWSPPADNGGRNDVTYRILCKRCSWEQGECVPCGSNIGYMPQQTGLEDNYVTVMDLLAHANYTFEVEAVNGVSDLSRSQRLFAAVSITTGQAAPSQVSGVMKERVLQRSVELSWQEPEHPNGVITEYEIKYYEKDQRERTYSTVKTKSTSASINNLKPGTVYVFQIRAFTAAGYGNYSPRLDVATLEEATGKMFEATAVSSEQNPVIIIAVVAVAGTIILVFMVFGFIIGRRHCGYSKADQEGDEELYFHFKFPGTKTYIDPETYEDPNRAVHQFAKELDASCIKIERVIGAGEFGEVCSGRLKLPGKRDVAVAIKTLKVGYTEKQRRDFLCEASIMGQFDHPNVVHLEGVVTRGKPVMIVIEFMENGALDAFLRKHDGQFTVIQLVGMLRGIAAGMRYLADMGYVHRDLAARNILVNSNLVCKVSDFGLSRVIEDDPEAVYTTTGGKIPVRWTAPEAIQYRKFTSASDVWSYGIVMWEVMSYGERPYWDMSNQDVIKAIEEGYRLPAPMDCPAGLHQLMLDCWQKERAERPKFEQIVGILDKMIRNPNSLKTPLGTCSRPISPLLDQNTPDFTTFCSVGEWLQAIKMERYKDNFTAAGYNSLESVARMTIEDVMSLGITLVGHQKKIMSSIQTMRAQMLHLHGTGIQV
Sequence of Receptor tyrosine-protein kinase erbB-4 (Homo sapiens) (Q15303 whole entry): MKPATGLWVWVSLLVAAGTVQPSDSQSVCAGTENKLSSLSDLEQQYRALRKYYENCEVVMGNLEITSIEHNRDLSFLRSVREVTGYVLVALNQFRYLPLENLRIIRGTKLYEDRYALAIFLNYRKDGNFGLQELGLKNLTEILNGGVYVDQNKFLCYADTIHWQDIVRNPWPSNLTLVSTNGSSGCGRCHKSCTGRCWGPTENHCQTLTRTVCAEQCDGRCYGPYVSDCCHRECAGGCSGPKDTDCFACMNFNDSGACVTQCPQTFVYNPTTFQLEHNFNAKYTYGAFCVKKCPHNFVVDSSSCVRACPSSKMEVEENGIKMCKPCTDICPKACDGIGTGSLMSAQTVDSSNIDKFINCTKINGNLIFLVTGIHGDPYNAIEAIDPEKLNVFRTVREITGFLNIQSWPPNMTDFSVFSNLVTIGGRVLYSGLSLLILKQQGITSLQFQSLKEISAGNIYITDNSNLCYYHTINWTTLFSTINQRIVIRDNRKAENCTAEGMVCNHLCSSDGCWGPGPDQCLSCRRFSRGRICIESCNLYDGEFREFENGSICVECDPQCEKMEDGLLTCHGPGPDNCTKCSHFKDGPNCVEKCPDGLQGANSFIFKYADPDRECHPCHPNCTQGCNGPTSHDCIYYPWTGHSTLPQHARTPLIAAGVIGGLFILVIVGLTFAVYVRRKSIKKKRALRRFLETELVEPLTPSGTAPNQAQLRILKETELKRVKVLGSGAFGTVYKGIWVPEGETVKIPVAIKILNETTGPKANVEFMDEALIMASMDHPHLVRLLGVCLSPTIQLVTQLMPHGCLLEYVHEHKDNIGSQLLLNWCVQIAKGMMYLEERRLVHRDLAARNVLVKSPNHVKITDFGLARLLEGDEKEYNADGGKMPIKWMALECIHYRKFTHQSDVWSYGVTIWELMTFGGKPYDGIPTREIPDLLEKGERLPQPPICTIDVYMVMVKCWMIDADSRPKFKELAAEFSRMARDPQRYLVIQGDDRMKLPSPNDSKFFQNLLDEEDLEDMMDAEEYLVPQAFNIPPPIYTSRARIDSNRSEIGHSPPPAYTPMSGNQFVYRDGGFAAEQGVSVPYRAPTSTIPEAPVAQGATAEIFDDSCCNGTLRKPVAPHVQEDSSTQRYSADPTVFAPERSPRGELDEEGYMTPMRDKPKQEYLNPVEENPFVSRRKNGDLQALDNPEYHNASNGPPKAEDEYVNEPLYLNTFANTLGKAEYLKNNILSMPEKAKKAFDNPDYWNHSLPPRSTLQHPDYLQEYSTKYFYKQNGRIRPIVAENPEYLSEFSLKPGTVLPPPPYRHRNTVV
Sequence of Ephrin type-A receptor 5 (Homo sapiens) (P54756 whole entry): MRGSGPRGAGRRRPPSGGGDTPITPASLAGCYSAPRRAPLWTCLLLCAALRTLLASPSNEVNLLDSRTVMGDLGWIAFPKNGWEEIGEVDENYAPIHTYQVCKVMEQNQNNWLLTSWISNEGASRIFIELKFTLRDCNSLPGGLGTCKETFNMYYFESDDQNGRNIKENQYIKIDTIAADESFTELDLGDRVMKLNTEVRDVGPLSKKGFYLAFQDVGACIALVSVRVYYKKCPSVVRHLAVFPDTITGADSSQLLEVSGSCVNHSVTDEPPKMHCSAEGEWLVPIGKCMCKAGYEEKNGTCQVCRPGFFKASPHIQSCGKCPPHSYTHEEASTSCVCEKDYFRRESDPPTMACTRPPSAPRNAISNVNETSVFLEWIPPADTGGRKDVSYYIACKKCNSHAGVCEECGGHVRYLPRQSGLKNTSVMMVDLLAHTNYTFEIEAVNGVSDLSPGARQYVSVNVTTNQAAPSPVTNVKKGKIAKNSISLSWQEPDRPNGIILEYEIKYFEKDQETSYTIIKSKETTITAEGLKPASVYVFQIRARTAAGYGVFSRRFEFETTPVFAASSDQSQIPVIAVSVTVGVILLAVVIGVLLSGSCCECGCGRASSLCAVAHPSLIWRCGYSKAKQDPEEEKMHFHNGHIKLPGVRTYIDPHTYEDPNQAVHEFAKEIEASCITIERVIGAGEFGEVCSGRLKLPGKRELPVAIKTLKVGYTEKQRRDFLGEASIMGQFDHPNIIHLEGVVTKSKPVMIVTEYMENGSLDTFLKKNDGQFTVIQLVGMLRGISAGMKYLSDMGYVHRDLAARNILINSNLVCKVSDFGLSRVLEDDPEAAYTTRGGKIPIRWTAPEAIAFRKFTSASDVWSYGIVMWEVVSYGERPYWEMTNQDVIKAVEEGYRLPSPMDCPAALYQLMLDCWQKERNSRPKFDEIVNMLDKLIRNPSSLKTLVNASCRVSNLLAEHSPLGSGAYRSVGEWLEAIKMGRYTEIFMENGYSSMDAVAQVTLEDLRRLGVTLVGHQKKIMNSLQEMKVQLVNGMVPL

On to `Cc1cc(Nc2nc(-c3ccccc3)nc3ccccc23)n[nH]1`, for which the residual activity (commonly the signal under treatment as a percentage of the control signal) amounted to 8% in [1]; 73% in [2]; 33% in assay [3]; 50% in assay [4]; 6% in assay [5]; 68% in [6]. Also, the residual activity is 17% in [7]; 100% in assay [8]; 48% in assay [9]; 111% (inactive) in assay [10]; 75% in assay [11]; 20% in [12]. Also, the residual activity in [13] worked out at 106%; in assay [14], 45%; in assay [15], 36%.

The record behind these values is ChEMBL document CHEMBL2218924, “A broad activity screen in support of a chemogenomic map for kinase signalling research and drug discovery” (Biochem J, 2013).
